Inconclusive results are not listed. Entries that show only a call come without a potency. The source made the active and inactive calls. Calls come from the whole dose curve.
Biological target: Beta-2 adrenergic receptor (Homo sapiens) (UniProt P07550)
Assay: Adrenergic beta2 receptor (ADRB2) small molecule agonists, cell-based qHTS assay (AID 1963593);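 note: CHO cells stably overexpressing human ADRB2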
Conditions: CHO-ADRB2 cells, cAMP HTRF, 30 min; series mostly up to 42.5 µM
Outline: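 CHO cells stably over-expressing ADRB2 were plated overnight at 37C, then dosed with compounds plus a stimulation mix containing 100uM IBMX and 25uM Ro-20-1724 for 0.5hr at room temperature. cAMP was measured by HTRF competition, 1hr.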

Chain of Beta-2 adrenergic receptor (Homo sapiens) (P07550 whole entry, looked up): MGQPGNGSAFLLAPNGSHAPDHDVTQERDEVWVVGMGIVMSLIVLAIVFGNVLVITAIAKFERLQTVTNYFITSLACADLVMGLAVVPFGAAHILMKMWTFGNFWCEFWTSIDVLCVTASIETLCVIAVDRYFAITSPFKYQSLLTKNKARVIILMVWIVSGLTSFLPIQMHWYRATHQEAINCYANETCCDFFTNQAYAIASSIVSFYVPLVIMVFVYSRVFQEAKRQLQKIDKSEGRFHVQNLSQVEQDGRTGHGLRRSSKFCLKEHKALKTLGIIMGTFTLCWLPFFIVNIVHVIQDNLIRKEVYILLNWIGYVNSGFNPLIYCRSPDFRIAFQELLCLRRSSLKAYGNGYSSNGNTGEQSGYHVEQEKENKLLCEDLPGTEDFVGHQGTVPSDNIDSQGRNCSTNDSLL

Structure (SMILES)	Potency
C1COC(NC(C2CC2)C2CC2)=N1	inactive
CCNC(=O)NCCCOc1cccc(CN2CCCCC2)c1	inactive
O=C1CCC(C2CCCCC2)CC1	inactive
Cc1ccc2nc(N)[nH]c(=O)c2c1Sc1ccncc1	inactive
CCc1nnc(NS(=O)(=O)c2ccc(N)cc2)s1	inactive
C=C(C)C(=O)OCC1CCCO1 (stereo not given)	inactive
N#CCC(=O)NN	inactive
O=C1CC2(CCCC2)CC(=O)N1CCNCC1COc2ccccc2O1 (stereo not given)	inactive
CN1CCN(Cc2cc(-c3ccc4[nH]c(=O)oc4c3)co2)[C@@H](c2ccc(F)cc2)C1	inactive
Cc1cc(C)n(CO)n1	inactive
CCCCCCCCSCc1cc(C)c(O)c(CSCCCCCCCC)c1	inactive
C=CCOc1nc(OCC=C)nc(OCC=C)n1	inactive
COC(=O)C1=C(C)NC(C)=C(C(=O)OCCN2CCN(C(c3ccccc3)c3ccccc3)CC2)C1c1cccc([N+](=O)[O-])c1 (stereo not given)	inactive
CCCCCCOC(=O)C(C)C	inactive
COC(=O)CCCCC(CCSS/C(CCO)=C(\C)N(C=O)Cc1cnc(C)nc1N)SC(C)=O (stereo not given)	inactive
CCN(CC)CCOc1ccccc1C(=O)CCc1ccccc1	inactive
Cc1cc(O)ccc1N	inactive
O=C(CCN1CCC(c2ccccc2)C1)c1ccc2c(c1)OCCO2 (stereo not given)	inactive
CC1(c2ccccc2)OC(C(=O)O)=CC1=O (stereo not given)	inactive
CCO[Si](CCCCl)(OCC)OCC	inactive

Structure (SMILES)	Potency
O=C(O)CCC(=O)OC[C@@H](NC(=O)C(Cl)Cl)[C@H](O)c1ccc([N+](=O)[O-])cc1	inactive
Cc1cc(CC(=O)O)c(C)n1-c1ccc(Cl)cc1	inactive
COC(=O)C(C)O (stereo not given)	inactive
CC(=O)O[C@@H]1CC2CCC1(C)C2(C)C (stereo not given in full)	inactive
O=C1CCCCCCCCCCOCCCCO1	inactive
O=C1OC(=O)C2C3C=CC(C3)C12 (stereo not given)	inactive
CCC(C(=O)OCCN1CCOC(c2ccccc2)C1C)c1ccccc1 (stereo not given)	inactive
O=C(O)Cc1c(Cl)ccc(Cl)c1Cl	inactive
O=S(=O)(O)c1ccc(Cl)cc1	inactive
O=S(O)O	inactive
Brc1ccc(-c2ccccc2)cc1	inactive
CO/N=C(\C(=O)N[C@@H]1C(=O)N2C(C(=O)O)=C(CSc3nc(=O)c(O)nn3C)CS[C@H]12)c1csc(N)n1	inactive
CCOC(=O)C(=O)c1csc(NC=O)n1	inactive
NS(=O)(=O)Cc1noc2ccccc12	inactive
Cc1cccc(CN2CCN(C(c3ccccc3)c3ccc(Cl)cc3)CC2)c1 (stereo not given)	inactive
C[C@]12CCC(=O)C=C1CC[C@@H]1[C@@H]2[C@@H](O)C[C@@]2(C)[C@H]1CC[C@]2(O)C(=O)COC(=O)CCC(=O)O	inactive
CCCCCCCCCCCCCCNCCO	inactive
CCCCCCC(O)CCCCCCCCCCC(=O)OC (stereo not given)	inactive
Oc1ccccc1C=NCc1ccccc1	inactive
Cc1ccc2c(c1[N+](=O)[O-])C(=O)c1ccccc1C2=O	inactive

Reference: PubChem BioAssay (Tox21)
